# According to the supplement of paper PMC10338343:
# ± gives the standard deviation.
# Test system: MILI (PIWIL2) piRISC loaded with L1MC piRNA (26 nt)
# Assay: pre-steady-state target cleavage rate (min^-1); guide: L1MC piRNA 5'p-UAACUAAAUACUAUGCAAGCUGUAGG; MIWI and MILI are mouse PIWI proteins and EfPiwi is from a freshwater sponge; tags in brackets are library labels; higher = faster piRNA-guided slicing of the target
# Conditions: auxiliary factor: 500 nM mouse GTSF1
# How it was run: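 Active affinity-purified piRISC carrying one synthetic guide (1 nM) was mixed with a transcribed, DNA-blocked target RNA library […] in HEPES–potassium acetate buffer at 33 °C for 0–8 or 0–960 min, with or without 500 nM GTSF1 partner protein. Uncleaved targets were then sequenced and normalised to depth and to weakly complementary targets. Three trials were pooled, and k3 was capped at 0.0001 min^-1. A burst-and-steady-state fit was applied to obtain the pre-steady-state cleavage rate.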
# 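Also: 1 nM active piRISC with 0.1 nM target library at 33 °C single turnover.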
row,Sequence,pre-steady-state target cleavage rate
1,UCCUGGAACUGCUUGCAUAGUAUUUAGAUA,0.123 ± 0.023
2,UCCUGGAUCAGCUUGCAUUGUAUUUAGAUA,0.103 ± 0.019
3,UCCUGGAACAGCUUGCAUAGUAUUUAGAUA,0.137 ± 0.025
4,UCCUCCUACAGCUUGCAAAGUAUUUUCAAA,0.0849 ± 0.023
5,UCCUGGAUGAGCUUGCAUUGUAUUUAGAAA,0.0178 ± 0.0069
6,UCCUGGUACAGCUUGCAUACUAUUUAGAAA,0.0227 ± 0.011
7,UCCUGGAACUCCUUGCAUAGUAUUUAGAAA,0.162 ± 0.029
8,UCCUCCUACACCUUGCAUAGAAUUUAGUUA,0.0594 ± 0.019
9,UCCUGGUACUGCUUGCAUAGUAUUUAGUAA,0.0986 ± 0.018
10,UCCUCCAUCAGCUUGCAUAGUAUUUACAAA,0.0667 ± 0.017
11,UCCUGCUACAGCUUGCAUACUAUUUAGAAA,0.0482 ± 0.015
12,UCCUCCAACAGCUUGCAUAGUAUUUAGAAA,0.147 ± 0.023
13,UCCUGGAAGAGCUUGCAUAGAAUUUAGUUA,0.0498 ± 0.011
14,UCCUGGUACAGCUUGCUAUAGUAUUUAGUUA,0.0224 ± 0.009
15,UCCUGGAUGUCGAACCAUAGUAUUUACAAA [g5:g15:cont:t1A],< 0.0001
16,UCCUGGUACAGCUUGCAUUGUAAUUAGUUA,0.0918 ± 0.016
